Compounds without any hit were thinned out: in the full panel of roughly 83,000, 20% have a hit.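 The test compound was applied at a single concentration to cells in 96-well plates for 48 hours, and percent growth was recorded.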 Unmarked numbers belong to inactive results. The source made the active and inactive calls. Rule for the calls: active = growth percent below 10; inactive = the rest.
What follows are compounds tested on M14 melanoma (assay: NCI-60 one-dose screen, 48 h (100 = growth as untreated, 0 = no growth, -100 = all killed)). Conditions: 10 µM unless noted.

Row | SMILES | growth
1 | CCCCCSB(SCCCCC)c1ccccc1 | 102%
2 | c1ccc(CNc2ccc3nc(CCC4CCCCC4)[nH]c3c2)cc1 | 76.2%
3 | S=c1ssnc1-c1cccs1 | 94.2%
4 | O=C(/C=C/c1ccc(Br)cc1)c1ccc(-n2cc(CN3CCN(c4cc5c(cc4F)c(=O)c(C(=O)O)cn5C4CC4)CC3)nn2)cc1 | 87%
5 | COc1ccc(Cc2cnc(NC(=O)c3sc4ccccc4c3Cl)s2)cc1 | 10.2%
6 | N#C/C(=C\c1ccc(Cl)cc1Cl)C(=O)Nc1ncc(Cc2ccc(Cl)c(Cl)c2)s1 | 53.8%
7 | N#Cc1c(-c2cccc([N+](=O)[O-])c2)cc(-c2ccc(Nc3nc(Nc4ccc(F)cc4)nc(Nc4ccc(F)cc4)n3)cc2)nc1N | 110%
8 | O=C(CCCCCCN1CC(=O)N2[C@@H](c3ccc(Cl)cc3)c3[nH]c4ccccc4c3C[C@H]2C1=O)NO | 59%
9 | CCCCCCCCn1ccc2cc(NC(=O)Cn3cc(CN4CCC(C)CC4)nn3)ccc21 | -65.2% (active)
10 | CCCC(O)Cn1ncc(C(=O)OCC)c1NC(=O)NCc1cccc(F)c1 (stereo not given) | 80.5%
11 | COc1cc2c3c(c1O)-c1ccccc1[C@@H]1OC(=O)N(CC2)[C@H]31 | 103%
12 | C/C(=C(/c1ccc(Cl)cc1)c1ccc(OCCCN(C)C)cc1)c1ccc(Cl)cc1 | 91.5%
13 | Cc1cc(C(=O)Nc2cc(Nc3ncccc3-c3ncnc4nc[nH]c34)ccc2F)cc(C(F)(F)F)c1 | 5.2% (active)
14 | CCOC(=O)NN1CC(O)=C(c2nc(-c3ccc(Br)cc3)cs2)C1=N | 156%
15 | O=C1C(Cl)=C(NCCN2CCOCC2)C(=O)c2ncccc21 | -85.9% (active)
16 | O=C(Nc1ccc(F)cc1)Nc1ccccc1CNc1nc(Nc2ccc(OCCN3CCCC3)cc2)ncc1Cl | -39.2% (active)
17 | C[C@H]1[C@H](C)CC[C@]2(C(=O)O)CC[C@]3(C)C(=CC[C@@H]4[C@@]5(C)C[C@@H](Cc6cn([C@@H]7O[C@H](CO)[C@@H](O)[C@H](O)[C@H]7O)nn6)[C@H](O)C(C)(C)[C@@H]5CC[C@]43C)[C@H]12 | 93.9%
18 | COC(=O)c1ccc2c(c1)c1c(C)c3ccncc3c(C)c1n2C | 30.8%
19 | COc1cc(C(=O)c2c(-c3ccccc3)oc3c(OC)cccc23)cc(OC)c1O | 16.3%
20 | C=C1C(=O)O[C@H]2[C@H]1CC/C(CNC(=O)c1cc3ccccc3[nH]1)=C\CC[C@@]1(C)O[C@@H]21 | -57.1% (active)

Row | SMILES | growth
21 | O=P(O)(O)OCC1OC(n2cnc3c(NCc4ccccc4)ncnc32)C(O)C1O (stereo not given) | 29.4%
22 | CCN(CC)CCCNCc1cc(-c2ccccc2)nc2cc(Cl)ccc12 | -95.3% (active)
23 | COc1cc2nc(Nc3cccc(F)c3)nc(Nc3cc(C)[nH]n3)c2cc1OC | -91.4% [20 µM] (active)
24 | CCC/C(=N\NC(N)=O)C(OC)OC | 96.9%
25 | O=C1c2cc3c(cc2-c2c1c1ccc(Cl)cc1c(=O)n2C[C@H](O)CO)OCO3 | -14.2% (active)
26 | CCSC1=CC(=O)c2ccccc2C1=O | 84.1%
27 | COc1cc(-c2nc3occn3c2-c2ccnc(NCCCNS(=O)(=O)c3ccccc3)n2)ccc1F | 17.2%
28 | COC1=CC(c2ccc[nH]2)=N/C1=C\c1[nH]c(C)c(CC(=O)OCc2ccccc2)c1C | -55.9% (active)
29 | O=C(CSc1nnc2sc(Nc3cccc(Cl)c3)nn12)c1ccc(F)cc1 | 96%
30 | COc1ccc(C2=Nc3c(N)ncnc3NC(c3cccc(Nc4ccnc5cc(C(F)(F)F)ccc45)c3)C2)cc1 (stereo not given) | 66%
31 | Nc1c(C(=O)Nc2cccc3ncccc23)sc2nc3c(cc12)C(=O)CCC3 | 50.5%
32 | C#CCn1cnc2c(Nc3cccc(NC(=O)CCl)c3)ncnc21 | 24.4%
33 | COc1cc2oc(-c3cccc(NC(=O)c4ccc5c(c4)OCO5)c3)cc(=O)c2c(OC)c1OC | 49.3%
34 | CCOC(=O)CSc1nc2sc3c(c2c(=O)n1-c1ccc([N+](=O)[O-])cc1)CCCCC3 | 75.3%
35 | Cn1cc(-c2nn3cc(-c4ccccc4)nc3s2)c2ccccc21 | 51.5%
36 | C=C1C(=O)O[C@H]2[C@H]1CC/C(COC(=O)NCCCCCCCCNC(=O)OC/C1=C/CC[C@@]3(C)O[C@H]3[C@H]3OC(=O)C(=C)[C@@H]3CC1)=C\CC[C@@]1(C)O[C@@H]21 | -67.8% (active)
37 | Oc1c(I)cc(-c2nc3ccccc3s2)cc1CN(Cc1ccccn1)Cc1ccccn1 | -27.5% (active)
38 | Cc1ncc(C(=O)Nc2ccc(CN3CCN(C)CC3)c(C(F)(F)F)c2)cc1C#Cc1cnc(N)c2ccncc12 | -63.7% (active)
39 | O=C1/C(=C/c2ccc(C(F)(F)F)cc2)COc2ccc(O)c(O)c21 | 42.3%
40 | O=C1N[C@@H]2[C@@H](O)[C@@H](O)[C@H](O)C[C@H]2c2cc3c(c(O)c21)OCCO3 | -45.7% (active)
